The supplement of paper PMC11417369
± gives the standard deviation of the averaged measurements. Whole data set: some 25,000 sequences, median “ln(normalized median fluorescence intensity)” near 8.6, cut for the highest 2% near 10. The list comes from a sample in which the highest values are over-represented; it also holds similar and randomly drawn sequences.

The sequences below were run on PfAP2-EXP AP2 domain (GST-tagged) (assay: gcPBM binding intensity (ln(normalized median fluorescence intensity)); higher = stronger DNA binding).
How it was run: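 Each value is the highest Masliner-normalised natural-log median intensity across replicate spots of either orientation of a probe. The probes were primer-extended double-stranded 36-bp intergenic genomic sequences on an Agilent 4 × 180k array, alongside negative controls, exposed for 1 h to GST-tagged P. falciparum DNA-binding domains expressed in E. coli. Bound protein was picked up with Alexa488 anti-GST antibody and scanned at 488 nm.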

Row | Sequence | gcPBM binding intensity (ln)
1 | AAATTTATAAAGAACACACACATATAAATATAAATA [CACACA_site6174] | 8.93 ± 0.49
2 | ATAACATTCAAAAAATGTACAAACATATGAATAAAT [XGTACX_site7013] | 8.62 ± 0.47
3 | TAATATCTACATATATGTACATATATATATATATAT [XGTACX_site7979] | 9.94 ± 0.4
4 | AAATAAAATACAATATGATAAAATGTTATCATATAT [CACACA_negctrl_site538] | 8.35 ± 0.38
5 | ATATTTGCCCAAGATAGTACATATATATATATATAT [XGTACX_site7756] | 10.2 ± 0.24
6 | AAATTCATATGAATTTGTACGGACATAAATATCTTC [XGTACX_site1838] | 8.62 ± 0.33
7 | ATACATATATAAATACGTACATATATAATTATATAT [XGTACX_site8178] | 8.55 ± 0.3
8 | ATATATATATATATAGTGCACATTTATATAATTATT | 10.3 ± 0.17
9 | AAATAAAAACATAACAGTACAGTTAACATTTTTATA [XGTACX_site3479] | 8.29 ± 0.35
10 | ATATAAACACTGAATGCATGCACATATATATATATA [TGCATGCA_site940] | 10.45 ± 0.049
11 | TAATCATTTTTAAATTGTACAATTTATATAATAAGT [XGTACX_site6081] | 8.5 ± 0.26
12 | ATATTTTATATAATAGTGCAAATAATATTAAATAAT | 8.66 ± 0.21
13 | TACATAAAATATATCACACATATAATATATATATAT [CACACA_site5834] | 9.54 ± 0.16
14 | TAAACATAAATATACACACAAACATATATGTATTTT [CACACA_site1214] | 8.51 ± 0.32
15 | TTTTTTATTTTAAAAACATGCATAAAATATAATAGT [TGCATGCA_site762] | 8.94 ± 0.42
16 | ATATATATATATATATGTACATACATACATAGAACT [XGTACX_site2214] | 10.4 ± 0.3
17 | CATATTAATATTATGGGTACATATAAATTTACATTC [XGTACX_site687] | 8.64 ± 0.38
18 | TATACATATTATATATGTACACATATTATATGTATA [XGTACX_site5851] | 8.27 ± 0.15
19 | AAAAAATGATAATATACACACTTATGGGAGAGCGCA [CACACA_site5398] | 8.275 ± 0.078
20 | ATTTTATTTTTTCACACACACATATATATATATATA [CACACA_site3334] | 10.2 ± 0.32
21 | TTTATATAGAAACACACACACAAAAAAAAAAAAAAA [CACACA_site2646] | 8.24 ± 0.52
22 | GATGTGATGTATTTGGTATTTTTCGATGTTGGTAGG [CACACA_negctrl_site355] | 8.79 ± 0.73
23 | ATTATATATAAACACACACACATGCATGCACATATA [CACACA_site4237] | 10 ± 0.26
24 | AGGATACACGGACACACACACATATATATATATATA [CACACA_site4654] | 10.2 ± 0.28

Row | Sequence | gcPBM binding intensity (ln)
25 | CTTTAAACCCTGAACACACACAAATACACCCAAAAA [CACACA_site4297] | 8.81 ± 0.42
26 | TATTAATTATAAGATGCATGTGCAAAAATATGTTCC [TGCATGCA_site51] | 9.01 ± 0.36
27 | TATATATATATATATACACACATACATATATATATT [CACACA_site8185] | 10.1 ± 0.4
28 | AAATTGTGTTCATCAGCACACACAACATCATGTAAT [CACACA_site8556] | 8.51 ± 0.41
29 | AAAAATAAAGGGTGTGCACACAAAAATATATATATA [CACACA_site1727] | 9.805 ± 0.078
30 | TATAAAATTTAAATTATACACACTTAAGTAACATCA [CACACA_site531] | 8.74 ± 0.35
31 | ATATATATATATATATGTACATATATATATTATATT [XGTACX_site6303] | 10 ± 0.62
32 | TTTCTTATATTATATAAATATATAGATGTTAATGGT [CACACA_negctrl_site706] | 8.38 ± 0.47
33 | CTTTTAAATTATTTTTGTACATAATTATATATATAT [XGTACX_site4128] | 9.4 ± 0.32
34 | AAAAATATATAAGAGAGTACATAAAATAAATTAATT [XGTACX_site1534] | 8.61 ± 0.41
35 | ATTCATTTTTTGGGGGGTACACCCTTTTAAACATTT [XGTACX_site4797] | 10.3 ± 0.48
36 | ATAAAAATAAATAAATGTACATATATATATATATAT [XGTACX_site1277] | 10.1 ± 0.4
37 | TTTTAAAGCATATCATATAAAGAACATGACATAGGA [CACACA_negctrl_site630] | 8.61 ± 0.33
38 | TCCTTTTTTAAAAGTTGTACATTATTGTTATTTGTT [XGTACX_site4686] | 8.65 ± 0.3
39 | CCCCCCGTGTTATATACACACATAATCAAATAAAAT [CACACA_site4111] | 10.9 ± 0.078
40 | TAAATAAATATATATACACACATATATATATATATA [CACACA_site598] | 10.1 ± 0.36
41 | AAAATAATAATAGGCACACATATATATATATATATA [CACACA_site2058] | 10.1 ± 0.33
42 | TATGTAACAAAAAAAAGTACACATATATATAGTGTA [XGTACX_site7772] | 8.52 ± 0.39
43 | TCTTTTTCTTCTTATGTGCACATCAATTATGCTTCT | 9.33 ± 0.35
44 | AAAAAAAAAAAAAAAACACACAAACATCAAATTACT [CACACA_site6950] | 8.69 ± 0.24
45 | AAGTATAACCTTTATAATAATGACATGACCGATTTT [CACACA_negctrl_site395] | 8.26 ± 0.34
46 | AAAAAAATCACATAAAATACTTTATTTTATATTATA [GTGCAC_negctrl_site372] | 7.89 ± 0.36
47 | CATATACACCAACACACACACACACCCACAAAAAAA [CACACA_site496] | 8.53 ± 0.4
48 | TCAAAAATTTATATAGTGCAATATATATATAATGTA | 8.31 ± 0.42

Row | Sequence | gcPBM binding intensity (ln)
49 | GTAAGTTGTGCATTCACACACATATATATATATATA [CACACA_site3303] | 10.2 ± 0.28
50 | TCTTTATTATTCGCCACACACATATAAATATAAATA [CACACA_site7441] | 8.88 ± 0.38
51 | AATCTTAAAAATATATGTACTAAAAAAAAAAAAAAT [XGTACX_site6195] | 8.37 ± 0.47
52 | TATTATAATAAAATATGTACACACATACACACATAT [XGTACX_site2360] | 8.8 ± 0.33
53 | TAATATCATTTATGTAGTACTATAACAAGAACTATA [XGTACX_site3618] | 8.33 ± 0.35
54 | ATAATATAGAAACACACACACATATATATATACATT [CACACA_site555] | 8.71 ± 0.29
55 | TATATATATATATATGTACACACATCAATCATATTA [CACACA_site8594] | 10.1 ± 0.36
56 | TAAAAAAAAATAAAAAGTACATATATATATATATAT [XGTACX_site1155] | 10.3 ± 0.46
57 | TAAAAATATAGGTATACACACATATAAATATAAATA [CACACA_site7785] | 8.54 ± 0.4
58 | GTAATTTTATATGGTTGTACATATATATATATATAT [XGTACX_site6659] | 10.2 ± 0.18
59 | TGACCTGTTCAGGTAACACACATATAAACACATACA [CACACA_site4186] | 8.8 ± 0.43
60 | ATATATATATATATAGTGCAAATATCTTCTTTATAA | 10.3 ± 0.3
61 | AACTTCTTTTTTATAACACACAAAATATATATACAA [CACACA_site282] | 8.69 ± 0.42
62 | AATGATACACATATATGTACATATATATATATATAT [XGTACX_site5391] | 10 ± 0.58
63 | TATATATATATATATTGTACATTTTTTTTTTTTTTT [XGTACX_site7891] | 10.1 ± 0.23
64 | ATTTTTTTTTTTTTTTTGGGGGGGTATACTTTTAAA [CACACA_negctrl_site1020] | 11.2 ± 0.18
65 | ATCATGTTATATACATGTACATATATATATATATAA [XGTACX_site609] | 8.51 ± 0.4
66 | TATAGAAAATTTATATGTACATATATATATATATAT [XGTACX_site4451] | 10.1 ± 0.44
67 | AAATTATTAAAAAAAAGTACATATATATATATATAT [XGTACX_site8313] | 10.4 ± 0.25
68 | ATTTCCCCTTTTTATTGTACATTTTTATTTGTTACT [XGTACX_site4845] | 9.14 ± 0.64
69 | TATATATATATATATATACACACTATATAATTCAAA [CACACA_site1023] | 10.2 ± 0.44
70 | AAGTAATACAACACGCACATATATATATATATATAT [GTGCAC_negctrl_site89] | 10.3 ± 0.3
71 | CCAACTAAAAAGGAATGTACATAGTTATGGTTGGAA [XGTACX_site8762] | 9.04 ± 0.47
72 | TATATATTTATATATGCATGTACATTTTTATTTATT [TGCATGCA_site1048] | 8.82 ± 0.25

Row | Sequence | gcPBM binding intensity (ln)
73 | ATACATGAATAAATATGTACACATATAAAAACATAT [XGTACX_site2740] | 8.68 ± 0.23
74 | TAATTTTTTATATATTGTACAAATAATATATGATGT [XGTACX_site268] | 8.46 ± 0.23
75 | TATATTTATAGACACACACACAAAAAAAAAAAAAAA [CACACA_site6818] | 8.37 ± 0.31
76 | TTTAAATAAAATATTACACACTTAGAAAAATATATA [CACACA_site3663] | 8.38 ± 0.28
77 | CCACTAATAAATATTACACACATATAGATTTATATT [CACACA_site7465] | 8.41 ± 0.44
78 | TAAAATTAATTTCTGTTGCACTTATTATTAATTAAC | 8.84 ± 0.4
79 | AAACCTTTAGAAAATCGTACAAAACATAACCACCTA [XGTACX_site1098] | 8.81 ± 0.61
80 | TAAAAATATTTTCATTGTACATATATATAAATATAT [XGTACX_site1123] | 8.4 ± 0.33
81 | GTTGCAATTAACACTAGTACATATAAGTAGTTTATT [XGTACX_site2063] | 8.72 ± 0.18
82 | CCTTACTTCTTATAAAGTACCCAATGATATACATTA [XGTACX_site1554] | 8.41 ± 0.31
83 | TAATGATAAATACATACACACAAAAAATGATATATA [CACACA_site7258] | 8.6 ± 0.32
84 | AGTTCAGAATTGAATAGTACATAAATATAACAAAAT [XGTACX_site650] | 8.88 ± 0.36
85 | TTTTTTTTTCGCTTTTGTACACATTTTATAGAACAG [XGTACX_site2416] | 8.87 ± 0.46
86 | TATATATATATATACACATGCAAAAATTTTTAATTT [TGCATGCA_site82] | 10.2 ± 0.35
87 | AAACAAAATATGGTTCATGAGCAAAAGTTTATTTTG [XGTACX_negctrl_site531] | 8.69 ± 0.47
88 | CACAAAAATGTAATCACACATATATATATATATATA [CACACA_site5818] | 10.1 ± 0.38
89 | AATATAAGAATATATACACACATAAATACATACATA [CACACA_site4128] | 8.6 ± 0.31
90 | ATAAATAAATAAAAGCGTACATATATATAAAATATA [XGTACX_site8107] | 8.63 ± 0.27
91 | TTTTTTCTTTTTTTTTGTACATATAATATTTATGTT [XGTACX_site302] | 8.62 ± 0.4
92 | TTTGTTATGGTTTTCTCACACATATATATATATATA [CACACA_site4617] | 10.4 ± 0.36
93 | ATATATATATATATATGTACACATATTATAAAAAAA [XGTACX_site8644] | 10.2 ± 0.32
